In article PMC7819943, “Rice protein-binding microarrays: a tool to detect cis-acting elements near promoter regions in rice”:
Whole data set: some 68,000 sequences, median “fluorescence intensity (a.u.)” near 9,100, cut for the highest 2% near 16,000. Shown is part of a subset that was picked to be rich in the highest values.

target: OsWRKY34 (Oryza sativa, UniProt Q0JBA9 1-250); assay: protein-binding microarray (RPBM); PBS, 2% BSA, 51.3 ng/ul salmon testes DNA, 50 uM zinc acetate, 200 nM TF, 25 C, 1 h; high values mean tight binding; conditions: protein: recombinant; tags: N-terminal polyhistidine and DsRed monomer fusion (pET32a); label: CyDye5-dUTP incorporated in the synthesized complementary strand; 3' TTTTT single-stranded linker to array surface; dsDNA, one strand shown
Summary of the method: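 Binding signal is reported as fluorescence intensity per feature (arbitrary units) from an Axon 4000B scanner. Incubation used 200 nM of each Ni–NTA-purified, N-terminally polyhistidine- and DsRed-fused transcription factor from E. coli BL21-CodonPlus on a double-stranded custom Agilent array for 1 h at 25 °C, with 50 µM zinc acetate in the buffer, followed by washing.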

Sequence of OsWRKY34 (Q0JBA9 entry or part of it): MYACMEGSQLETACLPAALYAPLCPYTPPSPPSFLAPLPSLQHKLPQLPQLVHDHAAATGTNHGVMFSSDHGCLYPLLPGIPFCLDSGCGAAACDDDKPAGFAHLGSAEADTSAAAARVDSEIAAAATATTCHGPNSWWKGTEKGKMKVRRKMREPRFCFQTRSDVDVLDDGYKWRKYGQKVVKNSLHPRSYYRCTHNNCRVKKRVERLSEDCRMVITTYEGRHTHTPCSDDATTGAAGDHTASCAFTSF

Sequence	binding signal
TGTGTTGCTCTCTCTTCACTTGGTTGGCGGCGGCGCTGCGCGGAGTCACCTAGTGCAG	8060 fluorescence intensity (a.u.)
ACTTTTGGTGGACCTTGGTTGTTTGGTCTGTTTCTCTCAGCGGAGTCACCTAGTGCAG	8680 fluorescence intensity (a.u.)
GGCTCGGGGCGGCGGAATCATGGGCGATTGGGGCGGCAACCGGAGTCACCTAGTGCAG	22500 fluorescence intensity (a.u.)
CCCAGTTTTATTTCTGCAGTTCATTTTATGAGAGCATTCTCGGAGTCACCTAGTGCAG	8120 fluorescence intensity (a.u.)
TCTCGGCTCGCAATGCTTTTTGGAGTTTTGTTTCTCTCCCCGGAGTCACCTAGTGCAG	10200 fluorescence intensity (a.u.)
AACCCATTTTCTGCTCTGCTCTTGCTTTGCTTTGCATTTCCGGAGTCACCTAGTGCAG	14000 fluorescence intensity (a.u.)
CTTCCTCCGTTTCACAATGTAAGTCGTTCTAGCATTTTTCCGGAGTCACCTAGTGCAG	8110 fluorescence intensity (a.u.)
GGCGAAGTACTTCTTGGTGTTGTTGCTGCCGCTGCCGGCGCGGAGTCACCTAGTGCAG	8120 fluorescence intensity (a.u.)
TAGCTGTTTGGTCTTGCTGGTGGTGGTGGGTGAGTGTTGGCGGAGTCACCTAGTGCAG	11200 fluorescence intensity (a.u.)
GTACTCCTGGTCCGCATCCACCGTCCATCCGCGTACCGCACGGAGTCACCTAGTGCAG	11000 fluorescence intensity (a.u.)
GCCAAACGCGCCAGATCCGCGCCTCCTCCACTCACACGCGCGGAGTCACCTAGTGCAG	8910 fluorescence intensity (a.u.)
ATATATATATATATATATATATAGAGAGAGAGAGAGAGACCGGAGTCACCTAGTGCAG	8980 fluorescence intensity (a.u.)
TTTCATCAATTGCCTCTTGTATCAGCTACTATGCAATATACGGAGTCACCTAGTGCAG	8850 fluorescence intensity (a.u.)
CTTGCTCGTTGTAACTGTTTAATCTATTATGTTTTTTTTTCGGAGTCACCTAGTGCAG	11000 fluorescence intensity (a.u.)
TATAACACCAATGACTCTATCTTCATCCGCATGCGTGCCGCGGAGTCACCTAGTGCAG	9390 fluorescence intensity (a.u.)
TGCATTGACCAGGTCAACGGGAGAGGGAGGGGCAAAATCGCGGAGTCACCTAGTGCAG	19600 fluorescence intensity (a.u.)
GTTAAATTCGAGGGGTTTCTTGTAATTTCGGGGTGGATAACGGAGTCACCTAGTGCAG	16500 fluorescence intensity (a.u.)
AGATCAGGTTTTCTCTTTGGTTGATTGTGTGTGGAAGATCCGGAGTCACCTAGTGCAG	10100 fluorescence intensity (a.u.)
CCGCCATCGCCGCCGCCATCCGTTGACCATGGCTTCAGCCCGGAGTCACCTAGTGCAG	18900 fluorescence intensity (a.u.)
CACACTATAGCTAGTACTAGTACTAGTACTACTTAAACTACGGAGTCACCTAGTGCAG	8120 fluorescence intensity (a.u.)
ACCATCTTTTAAATCAGACCTCTCACCAATTTTGATATTTCGGAGTCACCTAGTGCAG	8230 fluorescence intensity (a.u.)
GAATTTTTTTTTATCATCTTTGACGGGCACACAAATTTTACGGAGTCACCTAGTGCAG	8140 fluorescence intensity (a.u.)
ACTTAGCAGCACTTGTCCCGTTCTCCTGAAGACAGTCCAACGGAGTCACCTAGTGCAG	9480 fluorescence intensity (a.u.)
ATAACCAACATATTTAGCCTACAATTAAATATTTACTATACGGAGTCACCTAGTGCAG	8390 fluorescence intensity (a.u.)
CGAGAAGGGGATGGGGAGGAGGAGAGGGAGCGGGAGAGGGCGGAGTCACCTAGTGCAG	10100 fluorescence intensity (a.u.)
ACTTCACCGGTTTCCGGCGTCCGGCGCGGCGCCTGCAGAACGGAGTCACCTAGTGCAG	9530 fluorescence intensity (a.u.)
GGTATCTGTTGCTGCTTGCTGGTTCTCGTGCTATTGTTCTCGGAGTCACCTAGTGCAG	19900 fluorescence intensity (a.u.)

Sequence	binding signal
ATATCTCATACTATCTCTCTTCCGTCGTTCCGTGTTGGCCCGGAGTCACCTAGTGCAG	10900 fluorescence intensity (a.u.)
TCCCTAAATGTTTGACACCGTTGACCTTTTTAAAACATTTCGGAGTCACCTAGTGCAG	17800 fluorescence intensity (a.u.)
TGGGGTTGGTTTGGTTTGGAGTACATCGAGATTCGAGAGACGGAGTCACCTAGTGCAG	19900 fluorescence intensity (a.u.)
TATCGTGCTTCCATGTGCACAGATCGATCAAACTCGCATGCGGAGTCACCTAGTGCAG	9270 fluorescence intensity (a.u.)
AACGATTTCTTCAGCATTTTCCATCCCCGCGGCTTCTTCTCGGAGTCACCTAGTGCAG	8230 fluorescence intensity (a.u.)
CGGCTAAACTCCCACGTGAACCAGACGCTGCACCAAAAACCGGAGTCACCTAGTGCAG	8430 fluorescence intensity (a.u.)
CATATCAGTGGTTAACTGTGCTGTCTCAGTTGATCTCCCGCGGAGTCACCTAGTGCAG	8360 fluorescence intensity (a.u.)
ATCTTTTCTCTTCTCGACTTCTCGTATGCCGCGTCCCGTCCGGAGTCACCTAGTGCAG	11100 fluorescence intensity (a.u.)
AGACTATCATCTTGAGCTTATTCTTCCATTTGCTCCATCTCGGAGTCACCTAGTGCAG	8950 fluorescence intensity (a.u.)
ACCTCTTCCTCGACGCCGCCGCCGACCACCACCCCGCCGGCGGAGTCACCTAGTGCAG	8670 fluorescence intensity (a.u.)
TTCTTTTTATATTTTCTTTTGTTGGTTTTTTTCGTCTCAACGGAGTCACCTAGTGCAG	13200 fluorescence intensity (a.u.)
CTCTCTCCGTATTATAATGTATGATGCCGTTGACTTTTTGCGGAGTCACCTAGTGCAG	35200 fluorescence intensity (a.u.)
AATTCTCGTCTTCTCGGAGGTTTCTGAGGGGAGGGAGAGGCGGAGTCACCTAGTGCAG	8480 fluorescence intensity (a.u.)
GTTTGTGGTTCAGTTTTTGTCCCCATGGGTCTCTTAGCGGCGGAGTCACCTAGTGCAG	9120 fluorescence intensity (a.u.)
AGAGGTGGAGGAGAGGAGGGGAGGGGAGGGGAGGTGAGGGCGGAGTCACCTAGTGCAG	18700 fluorescence intensity (a.u.)
TCGAAATGTTTGACGCCGTTGACTTTTTAAGTATATGTTTCGGAGTCACCTAGTGCAG	29200 fluorescence intensity (a.u.)
TGATTTTTGTCCCACGTGGCATTGACGTGGCGCTTATGTGCGGAGTCACCTAGTGCAG	8850 fluorescence intensity (a.u.)
TCGTTCGTTGGTTTGTTTTTTTTTTCTTTTCTCGCGTACACGGAGTCACCTAGTGCAG	11600 fluorescence intensity (a.u.)
TCTCTTTCTCTCTCTCCTCTTCTTCCTTGGCGAGTTGTGCCGGAGTCACCTAGTGCAG	8080 fluorescence intensity (a.u.)
AATGTATGATGCCGTTGACTTTTCGACTAACGTTTGACCACGGAGTCACCTAGTGCAG	29200 fluorescence intensity (a.u.)
CACGATGATTGTTGCTGCACCATAGTCTCCATGTGTGTACCGGAGTCACCTAGTGCAG	8410 fluorescence intensity (a.u.)
GTTTATCTCTATCTTTTTTTCATCTTCTCTCTATATATATCGGAGTCACCTAGTGCAG	11000 fluorescence intensity (a.u.)
GCTCAGCTCTTCACTTCTGCTGCATTCACACCACCACACTCGGAGTCACCTAGTGCAG	9310 fluorescence intensity (a.u.)
CACCCAAACCAAATCAAATCCGTCCATCCATTCGCCTCTACGGAGTCACCTAGTGCAG	8960 fluorescence intensity (a.u.)
GCGGAGGCAGGGAGGGTTTTGGAATTTTCGGCCGCCGTTGCGGAGTCACCTAGTGCAG	10100 fluorescence intensity (a.u.)
TCGATCGGTTGGTTGGTTGGTTTTGTTGGATTTTTTTCCTCGGAGTCACCTAGTGCAG	18700 fluorescence intensity (a.u.)
CGTGTTCTTGCCTGCGTATATACGGTGTACGTACACACGTCGGAGTCACCTAGTGCAG	8870 fluorescence intensity (a.u.)
